This passage reports max response, outcome and Potency results from PubChem BioAssay (NCATS).

Where “and” joins values, the source holds several entries; their conditions need not be identical. Identical values can stand only once. Values without a mark were called inactive. Records with an inconclusive call do not appear. Calls of active or inactive are those of the source. Unless noted, calls follow the shape of the dose curve; as a rule, active = well fitted curve in the direction sought with a large enough effect; inconclusive = small, poorly fitted or top-dose-only effect, or another doubt; inactive = no such curve, though single readings can be large; an effect the other way counts as inactive or inconclusive.

Assay [1] in a line: qHTS assay for small molecule agonists of the antioxidant response element (ARE) signaling pathway measured by Nrf2-dependant transcriptional activity - cell viability counter screen (AID 720653; active = well fitted curve in the direction sought with a large enough effect in the repeat runs; an effect the other way counts as inactive or inconclusive; also: % is scaled to controls: 0 for no effect and ±100 for the full control effect). Conditions: ARE-bla HepG2 viability, CellTiter-Glo ATP luminescence, 16 h; active compounds read low. In outline: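 Cytotoxicity counter screen: intracellular ATP quantified by CellTiter-Glo luminescence in the same ARE-bla HepG2 plates, after 16 h compound exposure and a 2 h beta-lactamase substrate step.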

The nature of assay [2]: qHTS Assay for Identifying Gametocytocidal Compounds (AID 743244). Also: potency is read from the fitted curve at half-maximal effect.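 As to max response: % is scaled to controls: 0 for no effect and ±100 for the full control effect; actives lower the fluorescent signal which means gametocytes are killed.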 Conditions: P. falciparum 3D7 stage III-V gametocytes, alamarBlue, 72 h; max response: active compounds read low. In outline:
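Stage III–V gametocytes of P. falciparum 3D7 were seeded at 20,000 cells/well onto pre-dispensed compounds. After 72 h, 37 °C, 5% CO2, alamarBlue was added for another 24 h.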
A general note: Quantitative high-throughput screening tests each substance at several concentrations.

The nature of assay [3]: qHTS assay for cell viability of HEK293 cells (AID 743288). Also: nearly all actives have a fitted effect of over 50% in size. Also: potency is read from the fitted curve at half-maximal effect. As to max response: % is scaled to controls: 0 for no effect and ±100 for the full control effect. Particulars: ATP luminescence (CellTiter-Glo), 18 h; max response: active compounds read low. In outline: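 Viable-cell counts were inferred from luciferase-based ATP content in HEK293 cells seeded at 2,000/well, pre-incubated ≥5 h, then dosed with DMSO-solubilised compounds for 18 h at 37 C.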
Assay [4] in a line: qHTS assay for cell viability of the p53RE-bla HCT-116 cell line (AID 743292). Also: % is scaled to controls: 0 for no effect and ±100 for the full control effect; nearly all actives have a fitted effect of over 55% in size. Particulars: p53RE-bla HCT-116 viability, ATP luminescence, 16 h; series mostly up to 95 µM. In outline:
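Quantitative high-throughput format: compounds in DMSO were pinned onto p53RE-bla HCT-116 cells (4,000/well) and incubated 16 h at 37 C. Total intracellular ATP, read by CellTiter-Glo luminescence, reflects viable cell number.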

Assay [5] concerns the target T1, Hexokinase-4 (Homo sapiens) + Glucokinase regulatory protein (Homo sapiens) (UniProt P35557+Q14397). As to the kind of experiment: qHTS assay for inhibitors of recombinant human GCK-GKRP interaction: Diaphorase-coupled assay (AID 743205). Particulars: G6PDH/diaphorase resorufin fluorescence; series mostly up to 57.5 µM. In outline:
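25 mM Hepes pH 7.6, 5 mM glucose, 0.4 mM ATP, 4 U/ml G6PDH; 10 nM each GST-GCK/FLAG-GKRP. Kinetic fluorescence read, 1/min × 30 min. Normalized: DMSO ± enzyme = max/min.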

Assay [6] is described as follows: qHTS assay for small molecule antagonists of the retinoid-related orphan receptor gamma (ROR-gamma) signaling pathway - cell viability counter screen (AID 720652; active = well fitted curve in the direction sought with a large enough effect in the repeat runs; an effect the other way counts as inactive or inconclusive;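 also: compound exposure lasted 16 hr before ATP read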; also: potency is read from the fitted curve at half-maximal effect). Conditions: RORgamma reporter cell line viability counter screen; series mostly up to 92.2 µM. In outline: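 Steps: seed CHO cells bearing TET-inducible ROR and ROR response element-luciferase; rest 5 hr at 37 C; add compound, then doxycycline; incubate 16 hr; add CellTiter-Glo and read luminescence as ATP-based viability.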

Assay [7] has as its target T1, Hexokinase-4 (Homo sapiens) + Glucokinase regulatory protein (Homo sapiens). Description: qHTS assay for inhibitors of recombinant human GCK-GKRP interaction: ADP-Glo assay (AID 743206).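 Also: plate controls were DMSO plus enzyme for no effect and no enzyme for full effect.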 Conditions: ADP-Glo luminescence, 60 min, 0% = vehicle-only wells with enzyme present; series mostly up to 76.9 µM. The source says:
Glucokinase (GCK) is a glucose sensor in hepatocytes and pancreatic beta-cells. Hepatic GCK is regulated by glucokinase regulatory protein (GKRP), which is predominantly localized to the liver. GKRP binds to GCK inhibiting its activity in the fasting state while in the presence of glucose the GKRP is displaced. There is an additional layer of regulation by fructose 1-phosphate and fructose 6-phosphate, which inhibit and enhance the GCK-GKRP interaction, respectively. GCK plays a role in glucose homeostasis and there is an interest in the development of strategies to activate GCK to lower blood glucose levels in type 2 diabetes. To date the majority of effort has focused on direct activation of GCK and the assays developed herein look to activate GCK by inhibiting its binding to GKRP. A compound that inhibits the interaction of GCK with GKRP could be important for the treatment of diabetes and can also be used as a tool compound to further elucidate GCK-GKRP biology. To that end, we have developed a sensitive HTS biochemical assay where in GCK activity is coupled to luciferase to interrogate the GCK-GKRP interaction. This assay was screened against a small compound library to look for modulators of activity.
2 uL of 15 nM GST-GCK and 15 nM FLAG-GKRP proteins with 2 uM S6P (columns 1-2, 4-48; Millipore, Billerica, MA) are dispensed into Greiner, white solid-bottom 1536-well assay plates; columns 3 receive buffer without GCK as a control for maximum inhibition. Compounds (23 nL) are then transferred via Kalypsys pin tool equipped with 1536-pin array (10 nL slotted pins, V&P Scientific, San Diego, CA). The library compounds are in columns 5-48 and columns 1-4 serve as controls with DMSO in columns 1 and 3 and 26 mM 1:1.5 fold serial of gluckokinase activator (GKA-EMD) in column 2 and 26 mM of the glucokinase activator (GKA-EMD) in column 4. Following addition of compound, 1 uL of ATP […] is added, and the plate is incubated for 60 minutes at room temperature. The amount of ADP is then quantified by the ADP-Glo Kit (Promega, Madison, WI). First, 2 uL of the first kit reagent is added, and the reaction is incubated for 45 minutes; then, 4 uL of the second kit reagent are added and the reaction is incubated for 30 minutes at which time the luminescence is read on a Viewlux plate reader (Perkin-Elmer, Waltham, MA). The final concentration of reagents in the reaction are 0.4 mM ATP, 25 mM Hepes pH 7.6, 25 mM KCl, 2 mM MgCl2, 1 mM DTT, 0.025% BSA, 0.01% Tween 20, 5 mM glucose. Data are normalized to DMSO-treated control columns with (maximum signal) and without (minimum signal) enzyme.

For assay [8] the target is unchanged. As to the kind of experiment: qHTS assay for inhibitors of recombinant human GCK-GKRP interaction: HTRF assay (AID 743207).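 Also: 0% = DMSO with GCK present and -100% = DMSO wells lacking GCK.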 Particulars: recombinant GCK-GKRP HTRF binding, 60 min; series mostly up to 57.5 µM. In outline:
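5 nM GST-GCK + 5 nM FLAG-GKRP + 2 uM S6P, pH 7.1 buffer (25 mM Hepes, 2 mM MgCl2, 25 mM KCl, 1 mM DTT, Tween/BSA); pin-transferred cpd; anti-FLAG XL665/anti-GST K; 60 min RT; HTRF.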

T1 sequence (P35557 whole entry, looked up): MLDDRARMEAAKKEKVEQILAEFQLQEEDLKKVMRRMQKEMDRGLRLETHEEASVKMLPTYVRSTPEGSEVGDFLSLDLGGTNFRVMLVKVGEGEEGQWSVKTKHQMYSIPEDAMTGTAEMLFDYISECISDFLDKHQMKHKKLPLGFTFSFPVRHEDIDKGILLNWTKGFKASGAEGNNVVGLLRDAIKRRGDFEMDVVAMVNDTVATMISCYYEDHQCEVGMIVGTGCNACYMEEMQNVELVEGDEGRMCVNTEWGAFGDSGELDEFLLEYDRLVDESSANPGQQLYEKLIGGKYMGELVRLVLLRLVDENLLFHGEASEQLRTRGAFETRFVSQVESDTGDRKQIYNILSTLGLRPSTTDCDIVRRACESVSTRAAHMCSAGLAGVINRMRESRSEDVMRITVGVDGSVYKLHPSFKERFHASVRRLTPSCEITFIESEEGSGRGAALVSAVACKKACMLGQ
T1 sequence (Q14397 whole entry, looked up): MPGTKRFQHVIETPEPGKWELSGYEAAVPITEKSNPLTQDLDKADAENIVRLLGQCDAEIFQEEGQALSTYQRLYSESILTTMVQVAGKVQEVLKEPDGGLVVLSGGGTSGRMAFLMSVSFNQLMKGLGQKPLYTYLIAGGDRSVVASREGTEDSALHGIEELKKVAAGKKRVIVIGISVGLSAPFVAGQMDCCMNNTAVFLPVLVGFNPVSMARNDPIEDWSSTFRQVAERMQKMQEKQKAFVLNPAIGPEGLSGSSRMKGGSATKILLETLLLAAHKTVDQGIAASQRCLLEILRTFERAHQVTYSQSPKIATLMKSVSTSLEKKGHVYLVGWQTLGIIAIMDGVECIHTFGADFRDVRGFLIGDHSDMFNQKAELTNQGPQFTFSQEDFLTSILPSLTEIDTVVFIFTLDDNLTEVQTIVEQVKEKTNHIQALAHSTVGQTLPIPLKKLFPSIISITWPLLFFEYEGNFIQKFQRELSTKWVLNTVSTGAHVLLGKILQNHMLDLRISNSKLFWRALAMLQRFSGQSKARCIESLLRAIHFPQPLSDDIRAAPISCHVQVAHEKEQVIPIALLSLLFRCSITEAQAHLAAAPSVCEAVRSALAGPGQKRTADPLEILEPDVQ

On to `CCNc1nc(Cl)nc(NCC)n1`, for which the max response in assay [1] was 2.17%; in assay [2] it was 2.85%; in assay [3], -8%. In assay [4], the call was inactive.
As to `CNC(=O)Oc1ccc2c(c1)[C@]1(C)CCN(C)[C@@H]1N2C`, in assay [5], the result was inactive. Also, in assay [2], the Potency was 11.2 µM (active) and 3.55 µM (active).
As for `Cc1c(C)c2c(c(C)c1OC(=O)CCC(=O)OCCO)CC[C@@](C)(CCC[C@H](C)CCC[C@H](C)CCCC(C)C)O2`, in assay [2], the max response was -0.873%.
Turning to `CN(C)C(=S)SSC(=S)N(C)C`, the Potency was 33.5 µM (active) in assay [6], 0.0662 µM (active) in assay [2] and 44.7 µM (active) in assay [3]. The max response in assay [1] is -25.3%. In addition, the outcome in assay [4] was inactive.
Consider `O=C(CCl)c1ccc(Cl)cc1Cl`, for which the Potency in assay [6] is 21.1 µM (active); in assay [3], 14.1 µM (active). In assay [2], the max response was 14.5% and 7.69%.
Turning to `Cc1ccc(N=CN(C)C=Nc2ccc(C)cc2C)c(C)c1`, the max response in assay [1] was -11.3%; in assay [2] it was 9.43%; in assay [3], -16.1%. In addition, in assay [4], the result was inactive.
With `COP(=O)(OC)C(O)C(Cl)(Cl)Cl` (centres undefined), the figures for the max response in assay [1] and in assay [3] were -9.64% and -19.1%, respectively. The result in assay [4] was inactive.
For the molecule `Oc1ccc(Cl)cc1Cc1cc(Cl)ccc1O`, the max response in assay [1] was -12%.
As to `CCN(CC)CCCN(c1ccccc1)C1Cc2ccccc2C1`, the Potency in assay [2] is 8.91 µM (active).
With `CCOP(=S)(OCC)O/N=C(\C#N)c1ccccc1`, the results for the max response in assay [1], in assay [2] and in assay [3] were 4.22%, -3.66% and -1.29%, respectively. Also, the outcome in assay [4] was inactive.
Take `COc1ccc(C(=O)N2CCCC2=O)cc1`: the outcome in assay [5], in assay [7] and in assay [8] was inactive. Also, the max response in assay [2] is -3.61% and 29.8%.
Take `CCCCCCCCCCCC[N+](C)(C)CCOc1ccccc1`: the Potency was 26.6 µM (active) in assay [6] and 8.91 µM (active) in assay [2]. Further, in assay [1], the max response was -6.97%. Moreover, the result in assay [4] was inactive.
With `COc1ccc(OC)c(CC(C)N)c1` (centres undefined), the max response in assay [2] was -18.6%.
Consider `CNC(=O)Oc1cccc2ccccc12`, for which the Potency entry in assay [6] was “inactive”. For the same molecule, the max response in assay [1] is 6.76% and -21.4%; in assay [3], -4.95% and -11.8%. For the same molecule, in assay [2], the Potency was 35.5 µM (active). Further, the call in assay [4] was inactive.
`CCC(=O)O[C@H]1CC[C@H]2[C@@H]3CCC4=CC(=O)CC[C@]4(C)[C@H]3CC[C@]12C`: the max response was -2.38% in assay [1], 11.3% in assay [2] and -26.1% in assay [3]. The outcome in assay [4] was inactive.
Taken in the same sequence, the figures for `O=c1n(Cl)c(=O)n(Cl)c(=O)n1Cl` were -3.02%, -4.5%, 2.76% and “inactive”.
Taken in the same sequence, the figures for `N#Cc1nn(-c2c(Cl)cc(C(F)(F)F)cc2Cl)c(N)c1S(=O)C(F)(F)F` (centres undefined) were -35.8%, 6.82%, -24.4% and “inactive”.
In the case of `C[C@H]1CNCCc2ccc(Cl)cc21`, the max response in assay [2] was 16.3%.
For the molecule `CCCCCCCCC(=O)NCc1ccc(O)c(OC)c1`, the max response was -1.94% in assay [1], -2.23% in assay [2] and -11.8% in assay [3]. Also, the molecule was called inactive in assay [4].
